GALR2 antag: GALR2 antagonists in receptor-expressing cells, primary screen | Galanin receptor type 2 (Homo sapiens), O43603 | antagonist mode | inhibition, % at 4 µM | hit rate 0.39% among 140,000; in the data active = inhibition above about 27%;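 note: cells stimulated with galanin 1-16 at roughly its EC80; 0% = agonist challenge control and 100% = basal control without agonist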
Target sequence (O43603 whole entry, looked up): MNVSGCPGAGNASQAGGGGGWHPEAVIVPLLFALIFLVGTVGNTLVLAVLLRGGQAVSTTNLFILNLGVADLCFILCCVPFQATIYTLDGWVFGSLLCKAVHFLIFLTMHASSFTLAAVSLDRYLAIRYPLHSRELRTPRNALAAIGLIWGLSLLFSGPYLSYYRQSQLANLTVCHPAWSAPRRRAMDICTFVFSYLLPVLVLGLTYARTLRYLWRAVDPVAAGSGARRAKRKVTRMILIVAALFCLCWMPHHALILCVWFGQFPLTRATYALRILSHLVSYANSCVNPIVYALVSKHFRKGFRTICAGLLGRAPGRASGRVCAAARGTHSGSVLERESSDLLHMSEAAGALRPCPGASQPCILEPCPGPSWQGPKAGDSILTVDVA
GALR2 ag: GALR2 receptor agonists, primary screen, cell-based; GALR2-expressing cells, agonist activation read-out; activation, % (concentration not given with the values); hit rate 0.48% among 140,000; AID 803, 2007; in the data active = activation above about 5%, passing the limit was not always enough;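 note: 0% = vehicle buffer wells and 100% = reference agonist at full effect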
PostGolgi yeast: phenotypic screen on post-Golgi transport, primary screen; post-Golgi transport phenotypic cell assay; inhibition, % at 10 µM; hit rate 0.9% among 98,000; AID 739, 2007;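 note: yeast cells grown in 1536-well plates; yeast grown about 18 h at 30C before absorbance read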
PostGolgi ctrl: growth inhibition of yeast control strain, primary screen, counter-screen for post-Golgi transport modulator project. efflux-deficient yeast background strain, growth absorbance A615, 16 h. inhibition, % at 10 µM. hit rate 5% among 98,000
S1P2 blocker: human S1P2 receptor antagonists, primary screen, cell-based | cell-based S1P2 antagonist assay, inhibition at 5 uM | inhibition, % at 5 µM | hit rate 0.21% among 97,000 | AID 736, 2007; in the data active = inhibition above about 45%;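 note: CRE beta-lactamase reporter cells expressing human S1P2 stimulated with S1P; 0% = agonist at EC80 alone and 100% = agonist plus reference antagonist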
S1P2 ag: S1P2 receptor agonists, primary screen, cell-based; S1P2-expressing cell line, agonist reporter read-out; Sphingosine 1-phosphate receptor 2 (Homo sapiens), O95136; activation, % at 4.5 µM; hit rate 0.46% among 97,000; in the data active = activation above about 16%;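 note: 0% = vehicle low control and 100% = maximal reference agonist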
Active calls of the source: *; / = no result given. This is one part of a sample in which hits are shown more often than they occur. Cut-off read from the data, not from the text of the source, unless noted: active = inhibition above about 30%; inactive = the rest.

SMILES	GALR2 antag	GALR2 ag	PostGolgi yeast	PostGolgi ctrl	S1P2 blocker	S1P2 ag
Cc1cc(C)c(S(=O)(=O)c2ccccc2)c(OC(=O)c2ccc(Cl)cc2Cl)n1	-4	-6	-5	14	-12	-6
Cc1cc(C)c2c(c1)SC1=NC(c3ccccc3)(C(F)(F)F)NC(=O)N12 (configuration not stated)	-2	-1	10	43*	-17	-1
Cc1cc(C)cc(C(=O)N2CC(C)OC(C)C2)c1 (configuration not stated)	-14	0	5	-1	-9	-1
CCC(=O)Nc1sc2c(c1C(N)=O)CCC2	3	-1	3	31*	11	-5
COc1cc(NC(=O)C2CCCCC2)c(OC)cc1NC(=O)c1ccco1	9	-2	-2	-1	23	-7
Cc1ccc(/C=C2/Sc3ccccc3N(CC(=O)NCCCOC(C)C)C2=O)cc1	-20	0	/	/	/	/
C/C(CC(=O)NCC(C)C)=N\NC(=O)COc1cc(C)c(Br)cc1Br	15	0	/	/	/	/
Brc1cccc(-c2nc(-c3ccncc3)no2)c1	4	-2	13	43*	/	/
O=C(/C=C/c1ccncc1)c1ccc(NC(=O)c2ccccc2F)cc1	15	3	/	/	/	/
O=C(CSc1oc(-c2ccco2)nc1S(=O)(=O)c1ccc(Cl)cc1)NCC1CCCO1 (configuration not stated)	-17	1	37*	11	-9	-3
COc1ccc(NS(=O)(=O)c2ccc(N/N=C(\C)c3ccncc3)c([N+](=O)[O-])c2)cc1	11	0	/	/	/	/
COc1ccc(-c2nnc3c4ccccc4c(C)nn23)cc1	11	1	1	44*	-10	-3
O=C(c1ccco1)N1CCN(c2ncnc3c2[nH]c2ccccc23)CC1	23	-2	43*	3	20	-7
CCOc1ccc(C(=O)CC(=O)C(=O)NCCc2ccc(OC)c(OC)c2)cc1	-6	-1	/	/	/	/
COc1ccc(Br)cc1/C(C)=N/NC1=NCCN1	13	-3	-2	1	16	-1
Cc1nn(Cc2cccc(C(=O)N3CCCC(C)C3)c2)c(C)c1[N+](=O)[O-] (configuration not stated)	-3	-1	/	/	/	/
CCOc1cc(C2C(C(=O)OC)=C(C)N=C3SC(C)C(=O)N32)ccc1OC(C)=O (configuration not stated)	-3	-1	-5	2	9	-1
OC(c1ccc(Cl)cc1Cl)C(Cc1cccnc1)n1cncn1 (configuration not stated)	19	-4	45*	11	10	-2
COc1ccccc1NC(=O)Cn1cncc1-c1ccc([N+](=O)[O-])cc1	-1	-1	6	2	15	-5
Cc1ccc2[nH]c3c(c2c1)CN(C(=O)CN1CCN(c2cccc(C)c2C)CC1)CC3	-7	-2	15	28	-7	-5
CCc1ccc(OCC(=O)NCCN(C)C)c(Br)c1	2	-3	-3	11	11	-3
COc1ccc(-c2nnc3c4ccccc4c(C)nn23)cc1S(=O)(=O)N1CCN(CCO)CC1	4	-1	-2	12	-36	17*
CCOC(=O)C1=C(O)/C(=C/c2ccc(OCC(=O)O)c(OC)c2)SC1=Nc1ccc(OCC)cc1	9	0	/	/	/	/
C=CCNC(=O)c1ccc(C(=O)c2ccccc2)cc1	8	-1	-1	4	15	-5
CCCCc1cc(=O)oc2cc(C)c(CN3CCCC3)c(O)c12	-5	-2	17	20	4	-4
SMILES	GALR2 antag	GALR2 ag	PostGolgi yeast	PostGolgi ctrl	S1P2 blocker	S1P2 ag
CCCCCOc1ccc(Cl)cc1CN1CCOCC1	1	-2	58*	26	-26	-1
CC1Cc2ccccc2N1C(=O)CSc1nnnn1C(C)C (configuration not stated)	5	-1	-4	-1	22	-2
CC1CCCN(S(=O)(=O)c2ccc(NC(=O)CCN3C(=O)c4ccccc4C3=O)cc2)C1 (configuration not stated)	2	-1	42*	18	1	-8
C/C(CCc1oc2ccccc2c1-c1ccc(C)o1)=N/O	-8	-1	12	47*	-3	-4
CC(C)n1c(C(=O)OCC(=O)NCc2ccc3c(c2)OCO3)cc2occc21	-1	-2	-5	13	/	/
N#C/C(=C\c1ccc(Sc2nc3ccccc3[nH]2)o1)c1ccccc1	6	-2	-9	54*	-22	-3
COc1cccc(-c2nc(N3CC(C)CC(C)C3)c3ccccc3n2)c1O (configuration not stated)	-5	-1	1	75*	8	-10
COc1cc2c(cc1OC)CN(Cc1ccc(C)s1)CC2	-8	-2	-1	43*	-9	-5
O=C(c1cc2c(s1)-c1ccccc1OC2)N1CCN(c2ccccc2)CC1	-8	-2	-10	55*	11	-1
COc1cc(C)ccc1OCCCCN1CC(C)OC(C)C1 (configuration not stated)	3	-2	60*	33*	20	1
O=S(=O)(/N=C(/Nc1ccc(F)c(F)c1F)c1ccccc1)c1ccccc1	-2	-2	/	/	/	/
CC1(C)CC2CC(C)(CN2C(=O)COC(=O)c2n[nH]c(=O)c3ccccc23)C1 (configuration not stated)	9	-3	2	13	/	/
CCCCNc1c2c3c(cccc3n(C)c1=O)C(=O)c1ccccc1-2	20	-1	2	58*	8	-3
COC(=O)c1cccc2c1-c1ccccc1/C2=N/O	2	-3	-9	47*	-7	-7
CCCn1c(-c2cccnc2Cl)nc2cc(Cl)c(Cl)cc21	-9	1	-14	43*	2	-6
Cc1nn(-c2ccccc2)c(C)c1/C=N/NC(=O)c1ccccc1NS(=O)(=O)c1cccs1	-3	0	/	/	/	/
N#Cc1ccc(OCC(=O)Nc2ccccc2NS(=O)(=O)c2cccs2)cc1	1	0	/	/	/	/
CN1CCN(c2ccc(Cl)cc2NC(=O)C2COc3ccccc3O2)CC1 (configuration not stated)	-8	0	-3	30*	/	/
CCOC(=O)Cc1nnc2c(Nc3ccc(C)cc3)nc3nonc3n12	8	2	14	-3	5	-9
N#Cc1ccc(-n2c(-c3ccccc3)nnc2-c2ccccc2)cc1C#N	14	-1	4	41*	17	-4
O=C(O)c1cccc2c1C(=O)N(Cc1ccncc1)C2	11	-2	-12	35*	2	-4
CCOC(=O)C1CCCN(C(=O)C2CCCN(S(=O)(=O)c3ccc4c(c3)oc(=O)n4C)C2)C1 (configuration not stated)	0	-1	-6	1	21	-2
CCc1ccc(C(=O)CN2CCSC2=N)cc1	6	-1	/	/	/	/
Cc1[nH]c2ccccc2c1C1(O)C(=O)N(Cc2ccc3c(c2)OCO3)c2ccccc21 (configuration not stated)	-16	0	5	31*	-13	-7

Screening results from PubChem BioAssay.
